# A selection: hits, their analogues and other compounds. The true share with any hit is near 11%.
# HCV inh: inhibitors of hepatitis C virus infection | Huh7.5.1 HCVcc-Cre infection, luciferase reporter, 44 h | Potency, µM (doses to about 41.8 µM), for inactives: at the highest dose activity change, negative = inhibition, most hits filed as inhibitors | 3.4% of 340,000 active
#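 1,000 cells/well; 4 h culture; + compound; + HCVcc-Cre (~0.5 moi); 44 h; luciferase substrate, RT 15 min; read 15 sec.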
# Pf growth 48h: P. falciparum growth inhibition at 48 hours (one generation); P. falciparum luciferase growth in erythrocytes, 48 h; Potency, µM (series often up to 28.7 µM), inactives show at the top dose activity change, negative = inhibition, most hits filed as inhibitors; 5.9% of 310,000 active; AID 504832
#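 First compound was added to culture medium, then infected red cells at 0.1% parasitemia and 2% hematocrit (final). After incubation at 37 C under 5% CO2, luciferase detection reagent was dispensed and light output recorded.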
# AMA1 RON2 block: inhibitors of Plasmodium falciparum AMA1-RON2 interaction. AlphaScreen AMA1-biotinylated RON2 peptide binding. Potency, µM (highest dose often 58.2 µM), for the others: top-dose activity change, negative = inhibition, usual class: inhibitors. 0.2% of 360,000 active. AID 720542;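 further: 0% = vehicle wells and -100% = peptide control; nearly all actives have a fitted effect of over 45% in size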
#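 AMA1 (3D7) with his tag at 25 nM final met compounds first, then biotinylated RON2 peptide at 25 nM; detection used donor plus acceptor beads, 10 µg/mL apiece, read by AlphaScreen after 30 min at room temperature.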
# Pf growth 96h: P. falciparum growth inhibition at 96 hours; P. falciparum luciferase reporter growth, 96 h; Potency, µM (highest dose often 28.7 µM), for the others: at the top dose activity change, negative = inhibition, usual class: inhibitors; 6.9% of 320,000 active; AID 504834
#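 Parasite growth measured via integrated firefly luciferase reporter in P. falciparum. Infected erythrocytes at 2% hematocrit, 0.05% parasitemia final were treated 96 hours at 37 C under 5% CO2, and luminescence was read.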
# The depositor's hits bear a star; u = inconclusive; x = no result given; [ ] = remark or other dose. The call rests on the fitted dose curve; in most records, active means well fitted curve in the direction sought with a large enough effect; inconclusive means small, poorly fitted or top-dose-only effect, or another doubt; inactive means no such curve, though single readings can be large; an effect the other way counts as inactive or inconclusive. Unless noted, on the % scale 0 is the no-effect control and ±100 the full control effect; potency means the concentration at half of the fitted maximal effect.
SMILES,HCV inh,Pf growth 48h,AMA1 RON2 block,Pf growth 96h
COc1ccccc1OCCCn1cc(C(=O)c2ccco2)c2ccccc21,11.2µM*,u,5.6%,17.3%[5.75 µM]
COc1ccc(-c2c(C)oc3c(CN4CCN(C)CC4)c(O)ccc3c2=O)cc1,16.8%,-5.3%,2.5%,u
CCCOC(=O)C[N+](C)(C)CCOC1CC2CCC1(C)C2(C)C (stereo not given),14.8%,1.85µM*,7.5%,1.47µM*
COc1ccc(Nc2ncnc3c2c(C)c(C)n3CCCN(C)C)cc1,-29.9%,52.2%,-10.9%,57.5%
O=C(NCc1ccccn1)C1CCN(S(=O)(=O)N2CCC3(CC2)OCCO3)CC1,4.9%,-5.9%,52.8%,10.4µM*
CC(=O)N(Cc1ccccc1)Cc1cn(CCC#N)nc1-c1cccc([N+](=O)[O-])c1,-9.3%,-35.0%[5.75 µM],-4.8%,-35.0%[5.75 µM]
Cn1c(=O)c(C(=O)COC(=O)c2cc(C3CC3)nc3ccccc23)c(N)n(Cc2ccccc2)c1=O,3.55µM*,u,10.1%,9.28µM*
CCCNc1nc(Nc2ccc(C)c(Cl)c2)c2cnn(C)c2n1,u,u,-10.6%,-0.1%
CCCN1CCC(=O)N([C@H](CSc2ccc(Br)cc2)Cc2ccccc2)CC1,-11.3%,u,-24.4%,1.85µM*
N#Cc1cccc(NC(=O)Cn2cnc(S(=O)(=O)N3CCc4ccccc43)c2)c1,u,-25.4%,1.0%,4.65µM*
O=C(CC(=O)c1ccccc1)Nc1ccc([N+](=O)[O-])cc1,-28.2%,x,-24.8%,x
CCOC(=O)C1=NN(c2ccc(Cl)cc2)C(c2ccccc2)CC1=O (stereo not given),9.5%,9.28µM*,-19.1%,u
CCOc1ccccc1N(CC(=O)NC1CCCC1)S(=O)(=O)c1ccc(C)cc1,-21.3%,u,-3.7%,27.1%
CCOC(=O)c1ccc(-n2ccnc2)c(NC(=O)c2ccc(C(C)(C)C)cc2)c1,u,13.1µM*,-18.2%,14.7µM*
COc1ccc(CNC(=O)C2=CCN(S(=O)(=O)c3ccc(C)cc3)CC2)cc1,1.9%,-19.1%,1.5%,-25.2%
COc1ccc(OC)c(C2N(c3ccc(Cl)cc3)C(=O)C3CCCN32)c1 (stereo not given),-8.1%,-2.4%,-11.9%,9.28µM*
COc1ccc(/C=C/C(O)=C2/C(=O)N(C)C3(C)CC2c2ccccc2O3)cc1 (stereo not given),-17.0%,13.1µM*,-1.9%,0.0%
Cc1cc(NC(=O)c2cc3n(n2)C(C(F)(F)F)CC(c2ccco2)N3)n(-c2ccccc2)n1 (stereo not given),u,9.28µM*,1.3%,u
Oc1ccc(CNc2ccc(C(F)(F)F)cc2Cl)c2cccnc12,x,1.65µM*,x,3.29µM*
N#Cc1c(N)n(CCc2ccc(F)cc2)c2nc3ccccc3nc12,-4.1%,x,23.9%,0.329µM*
Cc1ccccc1C(=O)NNC(=S)NC(=O)c1ccc(Cl)cc1Cl,0.562µM*,x,51.8%,-29.2%
CCCCCCCCCCCCCC(=O)OC(C)C,x,-10.7%,x,-20.2%
COC(=O)c1c(-c2c(Cl)cccc2Cl)noc1NC(=O)N(C)C,12.3%,16.3%,15.9%,4.1%
CCOc1ccc(Br)cc1S(=O)(=O)Nc1cccc(S(=O)(=O)N(C)C)c1,12.4%,-2.9%,4.0%,-19.5%
N#Cc1cccc(-c2csc(C(O)c3ccco3)n2)c1 (stereo not given),x,x,7.6%,x
Cc1cccc[n+]1CC(=O)Nc1ccccc1,-0.9%,-14.2%,3.0%,u
CSCCNCc1c(C(=O)N2CCOCC2)nc2c(C)cccn12,22.9%,7.2%,9.1%,u

# Screens from PubChem.
